Compounds with a hit are over-represented: about 0.38% of the library has one in this group of screens.
Rac1 wt GTP bind – wildtype Rac1 GTP binding modulators, primary screen, biochemical, GST-Rac1 beads, flow cytometry, multiplex; fluorescent GTP binding; actives lie on both sides; 0 = cold GTP competed, 100 = untreated; 0.27% of 190,000 active; GTP binding activity (% of control), % at 10 µM; Ras-related C3 botulinum toxin substrate 1 (Homo sapiens), P63000; AID 757, 2007;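 active = GTP binding activity at least 20 points away from the 100% control level, either lower or higher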
Cdc42 wt GTP – modulators of GTP binding to wildtype Cdc42, primary screen, biochemical, multiplex bead flow cytometry, Bodipy-GTP. Cell division control protein 42 homolog (Homo sapiens), P60953. GST-Cdc42 beads; actives lie on both sides. percent activity (GTP binding), % at 10 µM. 0.2% of 190,000 active. AID 761, 2007;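 active = percent activity GTP binding at least 20 points away from the 100% baseline, either down as inhibitor or up as activator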;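 note: median bead fluorescence of bound Bodipy-FL-GTP at 100 nM; 0% = excess unlabeled GTP control and 100% = no compound control; below 100% means less GTP binding so inhibitor and above means activator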
Target sequence (P60953 whole entry, looked up): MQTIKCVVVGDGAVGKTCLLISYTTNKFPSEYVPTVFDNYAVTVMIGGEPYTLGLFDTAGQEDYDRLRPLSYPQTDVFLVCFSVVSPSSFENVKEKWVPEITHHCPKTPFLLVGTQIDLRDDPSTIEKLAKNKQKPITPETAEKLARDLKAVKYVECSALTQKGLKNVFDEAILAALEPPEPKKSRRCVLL
Rab2 wt GTP – modulators of GTP binding to Rab2A wildtype, primary screen, biochemical, dog, bead-based flow cytometry, multiplex; Ras-related protein Rab-2A (Canis lupus familiaris), P61105; GST-Rab2 wt beads, Bodipy-GTP binding; GTP binding activity, % at 10 µM; 0.19% of 190,000 active; AID 760, 2007;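 active = GTP binding activity at least 20 points away from 100%, either lowered or raised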;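 note: 0% = beads with excess unlabeled GTP and 100% = no-compound control corrected for plate trend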
Rab7 wt GTP bind – modulators of GTP binding to Rab7, primary screen, biochemical, wildtype, multiplex bead flow cytometry; GST-Rab7 beads, fluorescent GTP binding; actives lie on both sides; untreated = 100%, excess cold GTP = 0%; GTP binding activity (percent of control), % at 10 µM; 0.055% of 190,000 active;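 active = fluorescent GTP binding to Rab7 beads changed by at least 20 points from the 100% baseline, either direction, mostly lower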;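 note: median green fluorescence of bound Bodipy-FL-GTP per Rab7 bead population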
Rac1 mut GTP – GTP binding modulators of activated mutant Rac1, primary screen, biochemical, bead-based flow cytometry, multiplex, fluorescent GTP; Ras-related C3 botulinum toxin substrate 1 (Homo sapiens), P63000; 0.11% of 190,000 active; GST-Rac1 activated beads; actives lie on both sides; 100% means binding = to untreated wells; percent activity (GTP binding), % at 10 µM;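 active = GTP binding at least 20 percentage points away from the 100% baseline, in either direction, so actives lie on both sides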
HRas wt GTP bind – modulators of GTP binding to HRas wildtype, primary screen, biochemical, bead-based flow cytometry, multiplex. GTPase HRas (Homo sapiens), P01112. GST-Ras wt beads, Bodipy-FL-GTP binding; actives lie on both sides. 0.14% of 190,000 active. AID 759, 2007. GTP binding activity, % at 10 µM;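 active = GTP binding activity at least 20% away from the 100% baseline, either lowered as inhibitor or raised as activator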;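 note: 0% = unlabeled GTP competition control and 100% = no-compound control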
Target sequence (P01112 whole entry, looked up): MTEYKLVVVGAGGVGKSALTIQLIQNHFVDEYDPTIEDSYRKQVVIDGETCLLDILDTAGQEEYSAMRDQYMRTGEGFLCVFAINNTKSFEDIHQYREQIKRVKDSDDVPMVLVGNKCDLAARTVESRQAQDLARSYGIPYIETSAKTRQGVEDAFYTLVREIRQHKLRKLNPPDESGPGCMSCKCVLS
* marks the source's active call; other numbers are inactive results; [ ] = dose if it differs, or a comment.

SMILES	Rac1 wt GTP bind	Cdc42 wt GTP	Rab2 wt GTP	Rab7 wt GTP bind	Rac1 mut GTP	HRas wt GTP bind
Cc1cc(C)nc(NS(=O)(=O)c2ccc(N/C=C/C(=O)c3ccc(Cl)cc3)cc2)n1	99	99	98	100	99	98
COc1ccc(CCNc2nc(=S)[nH]c3cc(OC)c(OC)cc23)cc1OC	71*	49*	47*	74*	67*	48*
COCCNc1nc(=S)[nH]c2cc(OC)c(OC)cc12	71*	68*	69*	79*	83	71*
O=C(Cc1c(O)c2ccccc2[nH]c1=O)NC1CCCCCC1	103	103	100	99	99	101
O=C(NCc1cccnc1)C(=O)Nc1ccc2c(c1)OCO2	100	95	100	103	98	98
CC1CCN(c2ccc(N3C(=O)C4CCCCC4C3=O)cc2[N+](=O)[O-])CC1 (centres undefined)	101	107	102	99	103	102
COc1ccccc1N/C(N)=N/c1nc(C(F)(F)F)cc(=O)[nH]1	103	102	97	108	100	99
CCOc1ccc2nc(SCc3ccc(CC(=O)O)cc3)c(C#N)cc2c1	82	71*	74*	88	76*	84
O=C(Nc1ccc(Cl)cc1Cl)N1CCN(c2ncccn2)CC1	97	95	95	94	94	94
Cc1c(C(=O)N2CCOCC2)oc2ccc(S(=O)(=O)N3CCCC3)cc12	103	102	103	100	100	103
NS(=O)(=O)c1ccc(Nc2nc(-c3ccc(F)cc3)cs2)cc1	96	102	95	100	96	97
Cc1ccc(-n2nnnc2CCl)cc1	100	97	97	98	95	97
NC1=NC(=O)/C(=C/c2cn(CCC(=O)O)nc2-c2ccc(F)cc2)S1	96	97	98	98	100	97
O=C(Nc1nnc(CC(=O)N2CCOCC2)s1)c1cccs1	107	104	102	102	99	102
Cc1ccccc1NC(=O)Nc1nnc(Cc2ccc([N+](=O)[O-])cc2)s1	102	101	98	96	101	98
Cc1c(NC(=O)CCN2C(=O)c3ccccc3C2=O)c(=O)n(-c2ccccc2)n1C	78*	81	88	95	84	86
C=CCOC(=O)C1=C[C@H](C2CCCCC2)[C@@H](CCCO)[C@H](OCC)O1	95	94	95	99	96	96
COc1cc2ncnc(NCc3cccs3)c2cc1OC	91	95	98	109	94	98
COc1cc(/C=C/C(=O)OCC(=O)NC(=O)NC23CC4CC(CC(C4)C2)C3)ccc1OCC#N	97	95	97	98	98	98
C=CCNC(=O)c1cc2c(=O)n3cc(C)ccc3nc2nc1NCC1CCCO1 (centres undefined)	82	89	78*	65*	82	69*
O=[N+]([O-])c1ccccc1/C=C/C=N/n1c(-c2ccco2)n[nH]c1=S	77*	76*	82	84	75*	80
O=C(O)COc1ccccc1/C=N/Nc1ccc(S(=O)(=O)Nc2ccc(Cl)cc2)cc1[N+](=O)[O-]	84	79*	84	94	80	87
C/C(N)=C(/C#N)C(=O)CSc1cc(C)c2ccccc2n1	99	96	94	92	94	96
Cc1nn(Cc2ccccc2)c(C)c1NC(=O)CSc1nc2c(c(C(F)(F)F)n1)CCc1ccccc1-2	75*	84	83	92	88	85
O=C1OC(c2ccc(F)cc2)=C/C1=C\c1ccc([N+](=O)[O-])o1	113	115	118	124*[activator]	103	112
SMILES	Rac1 wt GTP bind	Cdc42 wt GTP	Rab2 wt GTP	Rab7 wt GTP bind	Rac1 mut GTP	HRas wt GTP bind
COc1ccc(CCNC(=O)c2c(N)no[n+]2[O-])cc1OC	103	98	101	106	97	105
O=C(O)c1ccc(N2C(=O)/C(=C/c3ccc(-c4ccc([N+](=O)[O-])cc4)o3)C=C2c2ccccc2)cc1	79*	75*	80	92	79*	86
Cc1ccc2nc(CSc3nc(C)cc(C)c3C#N)[nH]c2c1	122*[activator]	114	101	102	105	107
Cc1ccc2c(c1)c1nnc(SCC(=O)Nc3ccccc3C(F)(F)F)nc1n2CC(=O)O	86	90	89	94	91	91
C/C(=N\Nc1cc(C)nc(-c2ccccc2)n1)c1cccc([N+](=O)[O-])c1	73*	82	84	89	86	88
Oc1ccc2ccccc2c1C=Nc1ccc(Cl)cn1	97	95	93	93	93	94
CCOC(=O)c1cnc2c(C#N)cnn2c1N	73*	77*	73*	88	86	72*
O=C(CCCCCNc1nc(=S)[nH]c2ccccc12)NCCc1ccc(Cl)cc1	87	91	90	101	92	92
O=c1cc(CSc2nc3ccccc3c(=O)[nH]2)c2ccc(O)cc2o1	90	88	89	92	88	89
CN(C)c1cccc2c(/C=N/O)ccc(N(C)C)c12	94	95	98	96	93	95
CN(C)S(=O)(=O)c1ccc(C(=O)NNc2nc(-c3ccccc3)c3cc(Br)ccc3n2)cc1	78*	85	82	90	88	83
COC(=O)C1=C(C)NC(=O)/C1=C\c1cc(C)n(-c2c(C)cccc2C)c1C	113	121*[activator]	123*[activator]	112	110	122*[activator]
COc1ccc(-n2cc(-c3ccccc3)c3c(=O)[nH]cnc32)cc1	121*[activator]	110	106	104	104	108
Nc1c([N+](=O)[O-])cc(-c2cnc[nH]2)cc1[N+](=O)[O-]	84	77*	77*	94	88	78*
CN(C(=O)COC(=O)CNC(=O)c1sc2ccccc2c1Cl)c1ccccc1	94	95	92	91	97	92
COc1ccc(CNC(=O)c2ccccc2C(=O)O)cc1	110	103	102	101	106	100
Cc1ccc(N2C(=O)CC(Sc3ccccc3C(=O)O)C2=O)cc1C (centres undefined)	98	89	90	93	96	94
Cc1nn(-c2ccccc2)c(N2CCCC2)c1/C=C1\N=C(c2ccc(OC(C)C)cc2)OC1=O	97	94	94	98	94	95

Compound activity (PubChem)
